In PubChem BioAssay (NCATS) one finds Potency and outcome data, which are given here for 26 compounds.

The nature of assay [1]: Primary qHTS for inhibitors of nuclear receptor binding SET domain protein 2 (NSD2) in an isogenic RCH-ACV NSD2 p.E1099K mutant (9B) (AID 1645876; note: nearly all actives have a fitted effect of over 70% in size; note: potency is the fitted concentration of half-maximal effect). (Quantitative high-throughput screening tests each substance at several concentrations.)
Assay [2] addresses Glutathione peroxidase 1 (Homo sapiens) (UniProt P07203). Put plainly: Primary qHTS Assay for Inhibitors of Recombinant Selenoprotein Glutathione Peroxidase 1 (GPX1) (AID 1845191). Note: nearly all actives have a fitted effect of over 65% in size. In a few lines: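 Recombinant GPX1 (10 nM final) was preincubated with compound for 30 min at room temperature, then reacted with 1 mM GSH, 0.5 mM CHP, 0.5 mM NADPH and 100 nM glutathione reductase; NADPH fluorescence (340/450 nm) was read at 0 and 15 min.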

Assay [3] can be described thus: Primary qHTS for inhibitors of nuclear receptor binding SET domain protein 2 (NSD2) in an RCH-ACV wild type WT cells (2C) (AID 1645877). Note: nearly all actives have a fitted effect of over 70% in size. Note: potency is the fitted concentration of half-maximal effect.
Assay [4] has as its target Phospholipid hydroperoxide glutathione peroxidase GPX4 (Homo sapiens) (UniProt P36969). In words: Primary qHTS Assay for Inhibitors of Recombinant Selenoprotein Glutathione Peroxidase 4 (GPX4) (AID 1845192). Note: nearly all actives have a fitted effect of over 65% in size. In a few lines: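 GR-coupled readout: 100 nM GR, 1 mM GSH, 0.5 mM NADPH; NADPH fluorescence (ex 340/em 450 nm) read at t=0 and after 15 min RT. GPX4 200 nM, preincubated 30 min with compound; substrate 0.5 mM CHP.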

The nature of assay [5]: NCATS anti-infectives library activity on HEK293 viability as a counter-qHTS vs the C. elegans viability qHTS (AID 1745854).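 Note: HEK293 cells exposed to compounds for 24 hr before the viability read.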 An outline of the steps: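 HEK293 cells (1,500/well) exposed 24 hr at 37C to 1:5 titrations, up to 41.7 uM final; counter-screen to a C. elegans viability qHTS. Viability by CellTiter-Glo luminescence after 10 min at room temperature; digitonin as control.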

Assay [6] in a line: NCATS anti-infectives library activity on the primary C. elegans qHTS viability assay (AID 1745855; calls by dose curve). To be noted: C. elegans worm area imaging, day 7; at 41.8 µM (top of the series) unless noted. An outline of the steps:
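Viability read-out is GFP fluorescence of PE254-GFP-FLuc C. elegans, measured by laser cytometry (488 nm) at day 0, 3 and 7. Ten L1 worms per well were incubated 7 days at 21 °C with compounds and bacterial capsules in S medium.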

Assay [7] concerns the target Rap guanine nucleotide exchange factor 3 (Homo sapiens) (UniProt O95398). Put plainly: Confirmatory qHTS for antagonist of cAMP-regulated guanine nucleotide exchange factor 3 (EPAC1) (AID 1645880). Note: potency is the fitted concentration of half-maximal effect; nearly all actives have a fitted effect of over 55% in size. An outline of the steps:
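Nucleotide exchange uses 100 nM EPAC1, 250 nM RAP1B-BODIPY-GDP and 50 uM GDP, with compounds in a concentration-titration series. After 5 min at room temperature, fluorescence (480 nm ex/540 nm em) is read every 5 min for 30 min. Data are normalized to control ATA and DMSO.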

The target is the same in assay [8]. Put plainly: Confirmatory qHTS for agonist of cAMP-regulated guanine nucleotide exchange factor 3 (EPAC1) (AID 1645881).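 Note: EPAC1 catalysed release of BODIPY-GDP from Rap1B seen as fluorescence loss; nearly all actives have a fitted effect of over 75% in size.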
The target in assay [9] is Rap guanine nucleotide exchange factor 4 (Homo sapiens) (UniProt Q8WZA2). In words: Confirmatory qHTS for agonist of cAMP-regulated guanine nucleotide exchange factor 4 (EPAC2) (AID 1645884).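 Note: nucleotide exchange releases bodipy-GDP from Rap1 and this lowers its fluorescence; nearly all actives have a fitted effect of over 65% in size.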
Rap guanine nucleotide exchange factor 4 (Homo sapiens), sequence (Q8WZA2 whole entry, looked up): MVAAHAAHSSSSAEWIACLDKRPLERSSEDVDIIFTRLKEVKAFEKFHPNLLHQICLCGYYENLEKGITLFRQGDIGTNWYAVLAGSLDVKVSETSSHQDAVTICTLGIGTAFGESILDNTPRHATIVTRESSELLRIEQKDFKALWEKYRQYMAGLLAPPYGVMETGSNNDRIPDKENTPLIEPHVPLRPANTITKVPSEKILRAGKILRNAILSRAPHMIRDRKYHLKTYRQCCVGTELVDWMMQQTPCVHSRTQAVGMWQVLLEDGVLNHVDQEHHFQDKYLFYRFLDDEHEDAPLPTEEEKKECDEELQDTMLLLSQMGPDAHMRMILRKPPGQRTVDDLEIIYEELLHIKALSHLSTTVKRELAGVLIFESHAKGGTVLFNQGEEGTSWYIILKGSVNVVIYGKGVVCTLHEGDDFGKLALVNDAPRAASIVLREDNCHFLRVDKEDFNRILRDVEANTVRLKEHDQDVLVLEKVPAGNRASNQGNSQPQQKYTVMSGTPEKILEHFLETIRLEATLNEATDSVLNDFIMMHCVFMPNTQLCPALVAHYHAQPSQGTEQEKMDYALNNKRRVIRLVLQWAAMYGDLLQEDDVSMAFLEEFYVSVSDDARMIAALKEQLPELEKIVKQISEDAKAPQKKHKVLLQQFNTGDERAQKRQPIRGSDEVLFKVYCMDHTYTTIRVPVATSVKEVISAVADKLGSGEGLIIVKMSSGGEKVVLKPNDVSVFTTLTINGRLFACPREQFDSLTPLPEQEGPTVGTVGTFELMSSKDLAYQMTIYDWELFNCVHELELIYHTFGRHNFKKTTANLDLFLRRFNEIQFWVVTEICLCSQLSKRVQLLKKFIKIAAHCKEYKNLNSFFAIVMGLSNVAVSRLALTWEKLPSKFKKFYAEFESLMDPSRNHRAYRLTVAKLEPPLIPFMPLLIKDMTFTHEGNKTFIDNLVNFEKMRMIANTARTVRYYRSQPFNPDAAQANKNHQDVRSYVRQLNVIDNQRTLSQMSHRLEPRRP
For assay [10] the target is unchanged. In words: Confirmatory qHTS for antagonist of cAMP-regulated guanine nucleotide exchange factor 4 (EPAC2) (AID 1645885). Note: nearly all actives have a fitted effect of over 25% in size.
Assay [11] has as its target Rap guanine nucleotide exchange factor 3 (Homo sapiens) (UniProt O95398). Put plainly: Counterscreen qHTS for antagonist of cAMP-regulated guanine nucleotide exchange factor 3 (EPAC1) (AID 1645888).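 Note: fluorescence loss as bound BODIPY-GDP is released from Rap1B.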 In a few lines:
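Measured: fluorescence of BODIPY-GDP bound to Rap1B, which falls as exchange proceeds. Conditions include 50 uM competing GDP, 5 and 30 min reads, and a later cAMP challenge for antagonist detection.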

Inconclusive results are not listed. Active and inactive are the calls of the source. Unless noted, calls come from the whole dose curve; as a rule, active = well fitted curve in the direction sought with a large enough effect; inconclusive = small, poorly fitted or top-dose-only effect, or another doubt; inactive = no such curve, though single readings can be large; an effect the other way counts as inactive or inconclusive.

Phospholipid hydroperoxide glutathione peroxidase GPX4 (Homo sapiens), sequence (P36969 whole entry, looked up): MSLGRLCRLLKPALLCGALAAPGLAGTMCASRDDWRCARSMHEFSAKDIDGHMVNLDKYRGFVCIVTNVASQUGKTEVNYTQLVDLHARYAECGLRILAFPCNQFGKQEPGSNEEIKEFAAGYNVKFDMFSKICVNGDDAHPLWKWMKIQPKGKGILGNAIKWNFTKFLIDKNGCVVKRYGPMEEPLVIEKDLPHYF
Rap guanine nucleotide exchange factor 3 (Homo sapiens), sequence (O95398 whole entry, looked up): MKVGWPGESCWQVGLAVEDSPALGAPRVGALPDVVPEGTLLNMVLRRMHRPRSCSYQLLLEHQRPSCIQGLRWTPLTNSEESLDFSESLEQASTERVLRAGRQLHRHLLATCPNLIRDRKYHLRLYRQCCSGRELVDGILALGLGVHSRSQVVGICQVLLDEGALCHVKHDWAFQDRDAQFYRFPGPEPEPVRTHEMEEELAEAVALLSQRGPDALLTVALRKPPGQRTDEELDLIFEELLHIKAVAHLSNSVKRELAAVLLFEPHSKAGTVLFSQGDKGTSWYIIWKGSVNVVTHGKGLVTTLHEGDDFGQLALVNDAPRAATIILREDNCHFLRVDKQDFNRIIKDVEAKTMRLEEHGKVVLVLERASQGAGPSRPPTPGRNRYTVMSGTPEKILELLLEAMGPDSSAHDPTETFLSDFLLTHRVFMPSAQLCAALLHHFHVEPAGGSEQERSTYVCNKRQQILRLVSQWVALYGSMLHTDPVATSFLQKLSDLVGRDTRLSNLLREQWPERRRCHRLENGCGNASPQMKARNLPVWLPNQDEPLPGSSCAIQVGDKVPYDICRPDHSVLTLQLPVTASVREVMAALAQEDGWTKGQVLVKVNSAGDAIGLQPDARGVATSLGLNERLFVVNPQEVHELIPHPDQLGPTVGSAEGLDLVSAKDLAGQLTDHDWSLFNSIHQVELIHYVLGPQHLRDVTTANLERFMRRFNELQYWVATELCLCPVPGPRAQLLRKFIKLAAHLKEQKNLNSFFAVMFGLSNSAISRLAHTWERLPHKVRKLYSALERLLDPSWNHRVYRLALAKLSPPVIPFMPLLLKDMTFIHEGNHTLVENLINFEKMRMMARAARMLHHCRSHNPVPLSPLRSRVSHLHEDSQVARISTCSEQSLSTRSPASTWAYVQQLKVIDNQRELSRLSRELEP
Glutathione peroxidase 1 (Homo sapiens), sequence (P07203 whole entry, looked up): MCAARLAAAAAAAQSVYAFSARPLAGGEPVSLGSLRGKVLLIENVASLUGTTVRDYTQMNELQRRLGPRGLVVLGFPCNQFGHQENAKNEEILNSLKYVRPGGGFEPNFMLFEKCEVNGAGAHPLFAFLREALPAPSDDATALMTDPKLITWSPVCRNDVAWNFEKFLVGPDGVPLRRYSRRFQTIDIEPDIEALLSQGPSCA

In the case of `CCN(CC)CCOc1ccccc1C(=O)CCc1ccccc1`, the Potency result in assay [1] and in assay [2] was “inactive” each time.

Regarding `Cc1ccc(-c2ncc(Cl)cc2-c2ccc(S(C)(=O)=O)cc2)cn1`, the Potency result in assay [1], in assay [3] and in assay [4] was “inactive” in each case.

In the case of `O=C(O)CCc1nc2ccccc2[nH]1`, in [1], the Potency entry is “inactive”. Besides, the call in assay [5] and in assay [6] was inactive.

As for `CCCCCCCCCCC[C@@H](C[C@@H]1OC(=O)[C@H]1CCCCCC)OC(=O)[C@H](CC(C)C)NC=O`, the Potency entry in assay [1], in assay [2] and in assay [4] was “inactive” in each case. Moreover, the compound was called inactive in assay [5].

With `CC(=O)Nc1ccc(S(=O)(=O)Nc2ccc([N+](=O)[O-])cc2)cc1`, the Potency result in assay [1], in assay [3] and in [4] was “inactive” in each case.

As to `CCCCCCCCCCCCSCCOCCO`, the Potency entry in assay [1], in [2] and in assay [4] was “inactive” each time.

On to `CCCCCN=C(N)N/N=C/c1c[nH]c2ccc(OC)cc12`, for which the Potency in assay [1] is 7.5 µM (active). The Potency result in assay [2] was “inactive”.

`CCOc1ccccc1OCCN[C@H](C)Cc1ccc(OC)c(S(N)(=O)=O)c1`: the Potency entry in assay [1], in assay [3] and in assay [4] was “inactive” throughout.

As for `COc1cc(C(=O)NCc2ccc(OCCN(C)C)cc2)cc(OC)c1OC`, the Potency result in assay [1] was “inactive”. For the same compound, the compound was called inactive in [5].

On to `CC(CNC1CCCCC1)OC(=O)c1ccccc1` (stereo not drawn), for which the Potency entry in assay [1], in assay [3] and in assay [4] was “inactive” each time.

Turning to `CNCCc1ccccn1`, the Potency entry in assay [1], in assay [2] and in [4] was “inactive” in each case.

Take `CCOc1ccc(NC(C)=O)cc1`: the Potency entry in assay [1], in assay [2] and in [4] was “inactive” throughout.

As to `FC(F)(F)C(F)(F)C(F)(F)C(F)(F)C(F)(F)C(F)(F)C(F)(F)C(F)(F)Br`, the Potency result in [1], in [3] and in assay [4] was “inactive” throughout.

With `CC[N+](C)(CC)CCOC(=O)C(O)(c1ccccc1)C1CCCCC1` (stereo not drawn), the Potency result in assay [1] and in assay [2] was “inactive” throughout.

For `C[C@@]12C(=O)OC(=O)[C@]1(C)C1CCC2O1`, the Potency in assay [1] is 2.99 µM (active). In addition, the Potency result in assay [2] and in assay [4] was “inactive” in each case.

Take `O=C(O)CCNC(=O)c1ccccc1`: the Potency result in assay [1], in assay [3] and in assay [4] was “inactive” in each case.

Take `CCO[C@@H]1O[C@H](C(COCc2ccccc2)OCc2ccccc2)[C@H](OCc2ccccc2)[C@H]1O` (stereo partly drawn): the Potency in [1] is 23.7 µM (active). Also, the Potency entry in assay [2] and in assay [4] was “inactive” each time.

Take `C=C1c2cccc(O)c2C(O)=C2C(=O)[C@]3(O)C(O)=C(C(N)=O)C(=O)[C@@H](N(C)C)[C@@H]3[C@@H](O)[C@H]12`: the Potency result in assay [1] and in [10] was “inactive” in each case. Also, in [7], the Potency was 47.8 µM (active). Besides, the result in assay [8], in assay [9] and in assay [11] was inactive.

With `O=C1C(=O)c2ccccc2C(O)=C1C1CCC(c2ccc(Cl)cc2)CC1` (stereo not drawn), the Potency result in assay [1], in assay [2] and in [4] was “inactive” throughout. The compound was called inactive in assay [5] and in [6].

Consider `Cc1ccc(O)c([C@H](CCN(C(C)C)C(C)C)c2ccccc2)c1`, for which the Potency in assay [1] is 21.1 µM (active). Besides, the Potency entry in assay [2] and in assay [4] was “inactive” each time.

As for `O=C(Nc1cccc(C2=NCCN2)c1)Nc1cccc(C2=NCCN2)c1`, the Potency in assay [1] was 10.3 µM (active). In addition, the Potency entry in [2] is “inactive”.

As for `CCOc1ccccc1C(N)=O`, the Potency in [1] is 18.8 µM (active). Besides, the Potency result in assay [2] and in assay [4] was “inactive” throughout.

Regarding `CCN(CC)CCOC(=O)C1(c2ccccc2)CCCC1`, the Potency entry in [1] and in [2] was “inactive” throughout.

Regarding `CC(C)[C@@H]1CC[C@@H](C)CC1=O`, the Potency result in assay [1], in assay [3] and in assay [4] was “inactive” each time.

Take `CN(C)CCOC(=O)C(c1ccccc1)C1(O)CCCC1` (stereo not drawn): the Potency result in assay [1], in [3] and in [4] was “inactive” throughout.

Regarding `CN1CCC[C@@H]1CCO[C@](C)(c1ccccc1)c1ccc(Cl)cc1`, the Potency in assay [1] is 21.1 µM (active); in assay [3], 13.3 µM (active). Moreover, the Potency entry in assay [4] is “inactive”.
